Some test systems named below: EPHA7; EPHA8; EPHB1; EPHB2; EPHB3; EPHB4; EPHB6; ERBB2; ERBB3; ERBB4; ERN1; FER; FES.
Holding throughout (settings): concentration: 1 μM, replicates: in singlicate; n = 1
The test system of a further assay is T1, ERK1.
T1 construct: gene MAPK3

Another assay has as its system T2, ERK2.
T2 construct: gene MAPK1

In another assay the test system is T3, ERK3.
T3 construct: gene MAPK6

For another assay, the system named is T4, ERK4.
T4 construct: gene MAPK4

For the next assay, the system named is T5, ERK5.
T5 construct: gene MAPK7

The test system of a further assay is T6, ERK8.
T6 construct: gene MAPK15

The next assay deals with T7, FAK.
T7 construct: gene PTK2

The structures appear in SMILES notation.
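Note: KINOMEscan kinase panel screen.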

`Cc1ccc(NC(=O)c2ccnc(N3CCCCC3)c2)cc1-c1ccc(C(=O)NCC2CC2)cc1` [GW775610]: the “%Inh” value in the assay with EPHA7, with EPHA8, with EPHB1, in the assay on EPHB2, in the assay with EPHB3 and with EPHB4 was 0% each time. Also, the “%Inh” value in the assay on EPHB6 came out at 5%; with ERBB2, 21%; in the assay on ERBB3 it was 0%; with ERBB4 it was 19%; with ERK1, 37%; in the assay on ERK2, 9%. Moreover, the “%Inh” value worked out at 0% with ERK3; 21% with ERK4; 6% with ERK5; 0% with ERK8; 70% in the assay with ERN1; 0% in the assay with FAK. Further, the “%Inh” value with FER and in the assay on FES was 4% throughout.
For the molecule `Cn1cc(-c2ccc3c(c2)CCN3C(=O)Cc2cc(F)cc(F)c2F)c2c(N)ncnc21` [GSK2634140], the “%Inh” value in the assay on EPHA7 was 3%; with EPHA8, 8%; in the assay on EPHB1 it was 14%; in the assay with EPHB2 it was 0%; in the assay on EPHB3, 11%; in the assay with EPHB4 it was 0%. The “%Inh” value is 87% in the assay with EPHB6; 31% with ERBB2; 0% in the assay on ERBB3; 41% in the assay on ERBB4; 9% in the assay on ERK1; 9% in the assay on ERK2. Besides, the “%Inh” value with ERK3 is 0%; in the assay with ERK4, 0%; with ERK5 it was 0%; with ERK8, 0%; in the assay with ERN1, 11%; in the assay on FAK it was 5%. For the same molecule, the “%Inh” value came to 39% in the assay with FER and 0% in the assay on FES.
Regarding `Fc1cc(Cl)ccc1Nc1ccnc2cc(-c3ccc(CN4CCOCC4)o3)ccc12` [GW560109], the “%Inh” value with EPHA7 turned out to be 59%; in the assay on EPHA8, 90.2%; in the assay on EPHB1, 50%; in the assay on EPHB2, 44%; in the assay with EPHB3, 15%; in the assay on EPHB4, 55%. The “%Inh” value in the assay on EPHB6 worked out at 91.7%; with ERBB2 it was 34%; in the assay on ERBB3, 80%; with ERBB4, 25%; in the assay with ERK1 it was 12%; in the assay on ERK2 it was 0%. Moreover, the “%Inh” value was 0% in the assay with ERK3; 0% with ERK4; 0% in the assay on ERK5; 19% with ERK8; 16% in the assay with ERN1; 0% in the assay with FAK. In addition, the “%Inh” value in the assay with FER turned out to be 6%; with FES, 0%.
`CN(C)CCNS(=O)(=O)c1ccc(-c2ccnc3[nH]ccc23)cc1` [GSK977620]: the “%Inh” value with EPHA7 is listed as 7%; in the assay on EPHA8, 3%; with EPHB1, 16%; in the assay with EPHB2, 0%; in the assay with EPHB3 it was 0%; in the assay on EPHB4, 0%. Moreover, the “%Inh” value in the assay with EPHB6 is recorded as 0%; with ERBB2, 0%; with ERBB3 it was 0%; in the assay with ERBB4, 30%; in the assay with ERK1 it was 2%; in the assay with ERK2 it was 1%. For the same molecule, the “%Inh” value in the assay on ERK3 was determined as 3%; in the assay on ERK4 it was 10%; with ERK5, 0%; in the assay with ERK8, 0%; in the assay on ERN1, 8%; in the assay on FAK, 0%. For the same molecule, the figures for the “%Inh” value with FER and with FES were 41% and 0%, respectively.
For `Nc1ncc(-c2ccc3nccc(-c4ccncc4)c3c2)cc1S(=O)(=O)N1CCCCC1` [GSK1693850], the “%Inh” value in the assay with EPHA7 amounted to 3%; in the assay on EPHA8 it was 8%; with EPHB1, 0%; in the assay with EPHB2, 15%; in the assay on EPHB3, 0%; in the assay on EPHB4, 8%. The “%Inh” value in the assay on EPHB6 is 43%; in the assay on ERBB2, 31%; with ERBB3, 0%; in the assay with ERBB4, 20%; with ERK1, 0%; with ERK2, 0%. Moreover, the “%Inh” value with ERK3 turned out to be 0%; in the assay on ERK4, 13%; in the assay on ERK5, 11%; in the assay on ERK8, 38%; with ERN1, 1%; with FAK, 0%. Besides, the entries for the “%Inh” value with FER and in the assay with FES were 32% and 0%, respectively.
Turning to `CCOc1nccc(-c2c(-c3ccc(F)cc3)ncn2C2CCNCC2)n1` [SB-249175], the “%Inh” value with EPHA7 was 0%; in the assay with EPHA8, 0%; in the assay on EPHB1 it was 0%; in the assay with EPHB2 it was 11%; in the assay on EPHB3 it was 0%; in the assay on EPHB4, 0%. Besides, the “%Inh” value with EPHB6 was 14%; in the assay with ERBB2, 5%; with ERBB3, 36%; in the assay on ERBB4, 30%; in the assay with ERK1, 0%; with ERK2, 0%. Further, the “%Inh” value in the assay on ERK3 stood at 26%; in the assay on ERK4, 13%; in the assay with ERK5 it was 12%; in the assay on ERK8, 2%; with ERN1, 1%; in the assay with FAK, 0%. Besides, the “%Inh” value with FER stood at 9%; in the assay with FES, 0%.
As to `Cc1ccc(O)cc1Nc1ccnc2ccc(C(C)(C)C)cc12` [GW856805], the “%Inh” value in the assay on EPHA7 was 0%; in the assay with EPHA8, 98.2%; in the assay on EPHB1 it was 97.4%; in the assay on EPHB2, 92.5%; with EPHB3, 100%; with EPHB4, 97.1%. Besides, the “%Inh” value was 24% in the assay with EPHB6; 32% in the assay on ERBB2; 15% in the assay on ERBB3; 24% in the assay on ERBB4; 2% in the assay with ERK1; 0% with ERK2. The “%Inh” value stood at 9% in the assay with ERK3; 6% with ERK4; 9% in the assay on ERK5; 13% with ERK8; 27% in the assay with ERN1; 34% with FAK. Further, the “%Inh” value worked out at 21% in the assay on FER and 12% in the assay with FES.
As for `COC(=O)Nc1nc2ccc(Oc3ccc(NC(=O)Nc4cc(C(F)(F)F)ccc4F)cc3)cc2[nH]1.Cl` [GW654607], the “%Inh” value with EPHA7 came out at 89%; with EPHA8, 99.6%; in the assay on EPHB1, 81%; in the assay with EPHB2 it was 80%; with EPHB3 it was 40%; with EPHB4, 58%. Also, the “%Inh” value with EPHB6 came to 92.4%; in the assay on ERBB2 it was 6%; in the assay on ERBB3, 0%; in the assay on ERBB4 it was 6%; in the assay with ERK1, 0%; with ERK2 it was 6%. Also, the “%Inh” value in the assay on ERK3 is recorded as 16%; in the assay with ERK4, 0%; in the assay on ERK5, 0%; in the assay with ERK8, 97.6%; with ERN1, 10%; in the assay with FAK it was 0%. The “%Inh” value in the assay on FER and in the assay on FES was 0% in each case.
In the case of `CC(C)(C)c1ccc(C(=O)Nc2cn3cc(-n4ccnc4)ccc3n2)cc1`, the “%Inh” value stood at 0% with EPHA7; 0% in the assay with EPHA8; 3% in the assay with EPHB1; 8% with EPHB2; 0% in the assay with EPHB3; 0% in the assay on EPHB4. Moreover, the “%Inh” value was 2% with EPHB6; 29% with ERBB2; 8% in the assay with ERBB3; 37% in the assay on ERBB4; 0% in the assay with ERK1; 13% with ERK2. Moreover, the “%Inh” value with ERK3 was found to be 10%; with ERK4, 5%; with ERK5, 19%; with ERK8 it was 0%; in the assay on ERN1 it was 25%; in the assay with FAK, 7%. Besides, the “%Inh” value with FER and with FES was 0% in each case.

Source of the values: paper PMC5540273 (PLoS ONE, 2017).
